# Source: PubChem
# Rows were chosen to be rich in hits. Some 13% of all compounds tested hit in one or more screens of this group.
# L major viab: Leishmania major promastigote growth inhibition, primary screen; Leishmania major promastigotes, resazurin fluorescence viability; inhibition, % at 10 µM; hit rate 9% among 200,000; in the data active = inhibition above about 50%;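 note: promastigotes grown with compound for 44 hours at 28 °C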
# RAM inhibit: inhibitors of the yeast RAM network, primary screen, dse1pr::URA3 reporter, 5-FOA selection; S. cerevisiae dse1pr::URA3 reporter, 5-FOA growth OD615, 2 d; analog-sensitive cbk1-as2 kinase mutant strain; inhibition, % at 50 µM; hit rate 1.8% among 190,000; AID 868, 2007;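 active = inhibition above a set limit, 3 SD over mean compound inhibition, cut at about 8.4% in these data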;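 note: 0% = DMSO-only wells with no growth and 100% = 10 µM 1-NA-PP1 full growth; inhibition rescues growth on 5-FOA so higher OD means more RAM inhibition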
# CHOP inhibitor: inhibitors of CHOP promoter induction, primary screen, cell-based, unfolded protein response, luciferase reporter | CHO-K1 CHOP-promoter luciferase, tunicamycin-induced, 15-18 h | inhibition, % at 10 µM | hit rate 3.8% among 220,000;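 active = compounds that reduced the stress-induced luciferase reporter signal by more than about 70% of percent inhibition, limit read from the data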;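 note: 0% = tunicamycin plus vehicle and 100% = wells without tunicamycin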
# WT yeast gro inh: growth inhibition of WT strain, primary screen, mitochondrial fusion inhibitor project, WT and mutant strains, chemical genetic; mitochondrial fusion phenotypic screen; inhibition, % at 10 µM; hit rate 2.1% among 190,000; AID 1362, 2008; in the data active = inhibition above about 58%; tested in S. cerevisiae
# Starred values were filed as active, the others as inactive; / = no result shown.
SMILES,L major viab,RAM inhibit,CHOP inhibitor,WT yeast gro inh
COc1ccc(CCNC(=O)CSc2nnc(NC(C)=O)s2)cc1OC,-6,1,40,12
COc1cccc(NC(=O)C2CCCN(S(=O)(=O)c3cccc4nsnc34)C2)c1 (stereo unspecified),5,4,68,0
COc1ccc(N2CCN(C(=O)CN(C)S(=O)(=O)c3cc(C)ccc3OC)CC2)cc1,-7,1,3,-12
COc1ccc(/C=C/C(=O)NCc2cccnc2)cc1,-2,2,15,3
CCC1(C)Cc2c(sc3nc(NN)n(C)c(=O)c23)CO1 (stereo unspecified),95*,2,8,16
CC(c1ccccc1)N1CCn2c(nc3cc(NC(=O)c4cccs4)ccc32)C1 (stereo unspecified),99*,0,-2,5
O=C1CC(N2CCN(C3CC(=O)N(CCc4ccccc4)C3=O)CC2)C(=O)N1CCc1ccccc1 (stereo unspecified),2,0,1,-5
OCCC1CN(Cc2cnc(-c3ccccc3)s2)CCN1C1CCCC1 (stereo unspecified),80*,3,14,6
O=C(Nc1nccs1)C1Cc2ccccc2CN1S(=O)(=O)c1ccc(F)cc1 (stereo unspecified),66*,6,9,-2
COc1nc(Nc2ccc(C(C)C)cc2)nc(OC)n1,86*,-2,-10,17
OCCN(Cc1ccccc1)CC(O)COc1ccc(-c2ccccc2)cc1 (stereo unspecified),39,0,76*,66*
N#Cc1nc(COc2ccc(F)cc2)oc1N1CCN(Cc2ccccc2)CC1,-5,0,57,34
O=C1CN(/N=C/c2ccc([N+](=O)[O-])o2)C(=O)N1,95*,-1,6,3
CCN(CC)c1ccc(/C=N/N(c2ccccc2)c2ccccc2)c(O)c1,-8,8,14,27
COc1ccc(CNC(=O)CSc2nc3cccnc3s2)cc1,/,/,2,/
CCN1C(=O)/C(=C2\C=Cc3cc(C)ccc3N2CC)OC1=S,2,2,-29,-4
Cc1cc(C)n(CCc2nc(-c3ccc(C)o3)cs2)n1,43,1,-3,-5
O=C(O)CCCNC(=O)CC1S/C(=N/N=C/c2ccccc2O)NC1=O (stereo unspecified),-6,-1,5,5
CCOc1ccc2c(c1)C(C)=CC(C)(C)N2S(=O)(=O)c1ccc(C)cc1,95*,7,-16,72*
CCn1c(C)nc2cc(C(=O)N=Nc3c(O)[nH]c4ccccc34)ccc21,54*,1,7,1
CCC(CO)n1c(SCc2cc([N+](=O)[O-])cc3c2OCOC3)nc2ccccc2c1=O (stereo unspecified),81*,1,18,53
O=C1Nc2ccccc2Oc2cc([N+](=O)[O-])ccc21,13,4,74*,19
CCOC(=O)c1c(NC(=O)CSc2nc3ccccc3c(=O)n2-c2ccc(F)cc2)sc(C(C)=O)c1C,17,4,-13,-22
O=C1CCN(S(=O)(=O)c2ccc(Br)cc2)CCN1,0,2,10,-4
COc1ccc(CNC(=O)C(C)OC(=O)c2cccn2C)cc1 (stereo unspecified),-7,-1,-10,-7
SMILES,L major viab,RAM inhibit,CHOP inhibitor,WT yeast gro inh
Cc1ccc(NC(=O)OCCN2CCN(Cc3ccccc3)CCC2=O)cc1,74*,0,18,-11
O=c1oc2ccccc2c(N2CCCCC2)c1CN1CCCC1,4,1,1,14
O=C(Nc1cccc2nsnc12)c1cccnc1,78*,1,-4,-4
Cc1ccc(/C=N/Nc2ccc3ccccc3n2)o1,63*,2,27,54
O=C(Cn1c(C2CC2)nc2ccccc2c1=O)Nc1ccc(Br)cc1,-10,1,84*,-67
COCc1cnc(C)nc1N,-6,2,-6,-18
COCCCn1cnc2c(c1=O)c1nc3ccccc3nc1n2-c1ccccc1,6,4,18,-13
O=C(NNC(=O)c1cccc(S(=O)(=O)N2CCc3ccccc32)c1)c1ccccc1,0,0,73*,-5
Cc1nn(-c2cc(Cl)ccc2Cl)c(C)c1C(=O)O,-6,2,7,-1
Nc1nc(COc2ccccc2C=O)nc(Nc2ccccc2)n1,/,/,10,/
CCNC(=O)CON=C1c2ccccc2-c2ccccc21,0,-1,17,0
COc1cccc(CNC(=O)c2cc3c(C)nc4ccccc4c3o2)c1,19,0,48,3
COC(=O)c1c(NC(=O)CC2Sc3ccc(C(F)(F)F)cc3NC2=O)sc(C)c1C (stereo unspecified),-5,3,23,3
CCCN1CCN(c2nc(-c3cccs3)nc3ccccc23)CC1,30,-1,25,3
O=C(/C=C/c1cccc([N+](=O)[O-])c1)c1ccc2c(c1)OCCO2,98*,3,-139,31
O=S(=O)(c1cccs1)N1CN(C2CCCCC2)c2nc3ccccc3nc21,/,/,11,/
Cc1cc(C)cc(Nc2nc(-c3ccc(S(=O)(=O)N4CCCC4)cc3)cs2)c1,99*,4,21,7
COc1ccc2c(c1)/C(=N/OC(=O)c1cccs1)CCC2,4,3,28,71*
c1ccc2c(N3CCCCC3)nc(N3CCCCC3)nc2c1,68*,-1,8,7
CC(=O)NN1C(=O)c2ccccc2NC1c1ccco1 (stereo unspecified),-5,1,-2,6
Cc1ccccc1-n1nc2c(c1NC(=O)/C=C\c1ccc3c(c1)OCO3)CSC2,68*,1,15,32
CCN(CC)c1ncnc2c1cnn2Cc1ccc(Cl)cc1,13,1,26,5
CC(Sc1ccsc1[N+](=O)[O-])C(=O)NCc1ccco1 (stereo unspecified),30,2,11,-1
CC1(C)CC(=O)C(N=Nc2cc3c(cc2[N+](=O)[O-])OCCO3)=C(O)C1,-8,9.5*,-16,17
CCc1ccc(C(=O)NCc2ccc(Cl)cc2)cc1,-3,4,18,7
SMILES,L major viab,RAM inhibit,CHOP inhibitor,WT yeast gro inh
O=C(NC12CC3CC(CC(C3)C1)C2)c1ccc(-c2cccc(Cl)c2)o1,22,4,15,66*
O=C(O)c1cn(Cc2ccccc2Cl)c2ccc(S(=O)(=O)N3CCOCC3)cc2c1=O,-9,2,6,-47
CCOC(=O)C1=C(O)/C(=C\c2cc(C)n(-c3ccccc3F)c2C)N=C1C,36,0,11,/
O=c1oc2cc(OCc3ccc([N+](=O)[O-])cc3)ccc2c2c1CCCC2,-4,3,77*,4
CC(C)Sc1nc2c(c(=O)n(C)c(=O)n2C)n1Cc1ccc(Cl)cc1,3,2,60,37
CCCN1C2CCCC1CC(NC(=S)Nc1cccc(C)c1C)C2 (stereo unspecified),/,/,-2,/
Cc1cc(OCC(=O)N2CCOCC2)c(C(C)C)cc1Cl,80*,0,7,-12
O=C(COC(=O)CNC(=O)c1ccc(-c2ccccc2)cc1)NCc1ccco1,-7,2,1,2
CC(C)c1ccc(NC(=S)NCCc2c[nH]c3ccccc23)cc1,43,5,-5,67*
C(=N\Nc1ccc2ccccc2n1)/c1ccc2c(c1)OCCO2,35,0,75*,32
CC(=O)CSc1nc(C(F)(F)F)cc(=O)n1-c1ccccc1,-9,1,20,12
